Test [1] has as its target T1, Methionyl-tRNA synthetase, putative (Leishmania donovani (strain BPK282A1)) (UniProt E9BF75).
T1 sequence (whole entry): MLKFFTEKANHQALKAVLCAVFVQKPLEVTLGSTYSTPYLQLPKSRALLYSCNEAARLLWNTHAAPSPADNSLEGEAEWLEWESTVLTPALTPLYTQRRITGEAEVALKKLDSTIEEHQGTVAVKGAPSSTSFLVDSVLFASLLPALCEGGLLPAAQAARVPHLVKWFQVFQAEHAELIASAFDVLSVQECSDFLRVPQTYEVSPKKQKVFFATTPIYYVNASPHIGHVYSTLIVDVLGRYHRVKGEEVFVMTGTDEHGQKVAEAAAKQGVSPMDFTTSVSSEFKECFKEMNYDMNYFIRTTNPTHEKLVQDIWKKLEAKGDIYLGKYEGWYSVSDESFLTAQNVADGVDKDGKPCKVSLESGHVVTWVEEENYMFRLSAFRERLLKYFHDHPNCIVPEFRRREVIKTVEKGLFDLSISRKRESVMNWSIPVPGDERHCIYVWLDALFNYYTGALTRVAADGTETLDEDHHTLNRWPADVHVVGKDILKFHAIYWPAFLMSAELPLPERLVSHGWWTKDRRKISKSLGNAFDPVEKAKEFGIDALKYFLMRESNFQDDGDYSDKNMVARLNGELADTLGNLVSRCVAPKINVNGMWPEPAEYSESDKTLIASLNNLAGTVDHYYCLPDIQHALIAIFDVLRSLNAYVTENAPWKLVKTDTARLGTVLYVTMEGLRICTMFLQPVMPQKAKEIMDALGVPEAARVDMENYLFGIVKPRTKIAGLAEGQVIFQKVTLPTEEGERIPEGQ
Nature of the test: Leishmania donovani Methionine tRNA synthetase (LdMetRS):v7. Dose response assay. In kind it is functional. The arrangement: conc 80 nM, time 150 minutes.

For test [2], the target named is AMP-activated protein kinase, AMPK (Homo sapiens) (UniProt P54646+O43741+P54619+Q9UGJ0+Q9Y478+Q13131+Q9UGI9). Nature of the test: AMP-dependent Kinase enzyme assay. An in vitro enzyme assay that detects ADP turnover that is directly proportional to AMPK activity. This uses naive AMPK that is activated during the assay with MK-8722. As to conditions: 30 µM. In kind it is functional. Further details: scale not given: direction of the effect not stated beside the values.

Test [3] addresses Protein translocase subunit SecA (Escherichia coli (strain K12)) (UniProt P10408). Briefly: Assay to Identify E. coli SecA ATPase Inhibitors. Further details: scale not given: direction of the effect not stated beside the values. In kind it is functional. As to conditions: 30 µM.
The target in test [4] is T2, Ubiquitin-activating enzyme e1, putative (Leishmania donovani (strain BPK282A1)) (UniProt E9BSI1).
T2 sequence (whole entry): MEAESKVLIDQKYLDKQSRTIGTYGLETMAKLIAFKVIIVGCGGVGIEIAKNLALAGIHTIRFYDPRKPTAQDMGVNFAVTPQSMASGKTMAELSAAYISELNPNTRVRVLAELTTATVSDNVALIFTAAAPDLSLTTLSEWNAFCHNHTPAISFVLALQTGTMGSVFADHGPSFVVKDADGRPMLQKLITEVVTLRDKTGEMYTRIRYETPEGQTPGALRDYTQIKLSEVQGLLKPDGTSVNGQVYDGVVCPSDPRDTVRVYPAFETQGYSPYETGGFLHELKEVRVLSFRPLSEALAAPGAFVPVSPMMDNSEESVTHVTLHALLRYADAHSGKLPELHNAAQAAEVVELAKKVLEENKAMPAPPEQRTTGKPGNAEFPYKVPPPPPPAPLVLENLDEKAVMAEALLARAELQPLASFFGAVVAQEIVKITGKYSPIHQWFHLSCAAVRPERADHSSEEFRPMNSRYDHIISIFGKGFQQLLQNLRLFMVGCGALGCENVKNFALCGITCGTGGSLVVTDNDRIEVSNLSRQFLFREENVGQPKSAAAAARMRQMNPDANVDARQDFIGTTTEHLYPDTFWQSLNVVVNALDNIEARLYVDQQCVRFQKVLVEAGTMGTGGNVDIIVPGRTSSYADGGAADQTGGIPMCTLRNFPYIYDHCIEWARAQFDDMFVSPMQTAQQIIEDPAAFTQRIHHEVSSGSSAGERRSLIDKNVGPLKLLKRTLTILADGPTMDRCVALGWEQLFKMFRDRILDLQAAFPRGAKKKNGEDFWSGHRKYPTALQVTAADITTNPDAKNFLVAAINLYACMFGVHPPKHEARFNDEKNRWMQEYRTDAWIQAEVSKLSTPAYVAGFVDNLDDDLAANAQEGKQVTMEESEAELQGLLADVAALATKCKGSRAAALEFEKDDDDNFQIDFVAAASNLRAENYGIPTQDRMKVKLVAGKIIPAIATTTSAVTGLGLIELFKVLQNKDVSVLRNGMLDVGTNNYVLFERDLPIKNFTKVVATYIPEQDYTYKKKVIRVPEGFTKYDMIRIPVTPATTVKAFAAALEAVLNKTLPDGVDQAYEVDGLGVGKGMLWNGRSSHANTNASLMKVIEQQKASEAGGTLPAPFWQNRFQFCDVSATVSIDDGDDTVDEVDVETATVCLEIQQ
Nature of the test: Leishmania donovani Ubiquitin Activating Enzyme (LdE1). In kind it is functional. As to conditions: 30 µM. Further details: scale not given: direction of the effect not stated beside the values.

Test [5] addresses Sialic acid-binding Ig-like lectin 9 (Homo sapiens) (UniProt Q9Y336). Nature of the test: Hs-Siglec9 ALPHAscreen SOP 20170721. The arrangement: scale not given: direction of the effect not stated beside the values. The settings on record: 10 µM. On the technique in general: Alpha assays give light when donor and acceptor beads are brought close together.
A further test relates to Trypanosoma cruzi. Nature of the test: Trypanosoma cruzi phosphomannomutase and mannose-1-phosphate guanylyltransferase assay. In kind it is functional. Further details: scale not given: direction of the effect not stated beside the values. As to conditions: 10 µM.
Test [6] has as its target T3, Arginase-2, mitochondrial (Homo sapiens) (UniProt P78540).
T3 sequence (whole entry): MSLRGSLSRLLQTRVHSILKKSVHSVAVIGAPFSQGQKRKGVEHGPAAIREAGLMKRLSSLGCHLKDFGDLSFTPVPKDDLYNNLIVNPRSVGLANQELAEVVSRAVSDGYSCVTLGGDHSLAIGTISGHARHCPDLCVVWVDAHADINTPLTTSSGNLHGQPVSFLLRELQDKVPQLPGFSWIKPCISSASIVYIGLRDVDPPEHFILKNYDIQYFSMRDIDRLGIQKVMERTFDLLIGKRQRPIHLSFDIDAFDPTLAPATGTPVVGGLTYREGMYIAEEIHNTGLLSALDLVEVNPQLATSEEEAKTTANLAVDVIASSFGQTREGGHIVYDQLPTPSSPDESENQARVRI
Nature of the test: in vitro enzyme assay to detect the production of urea directly proportional to the activity of Arginase II. In kind it is functional. Further details: scale not given: in the data most compounds retested in dose-response had high values.

The target in test [7] is T4, Proteasome subunit beta (Trypanosoma cruzi) (UniProt O96673).
T4 sequence (whole entry): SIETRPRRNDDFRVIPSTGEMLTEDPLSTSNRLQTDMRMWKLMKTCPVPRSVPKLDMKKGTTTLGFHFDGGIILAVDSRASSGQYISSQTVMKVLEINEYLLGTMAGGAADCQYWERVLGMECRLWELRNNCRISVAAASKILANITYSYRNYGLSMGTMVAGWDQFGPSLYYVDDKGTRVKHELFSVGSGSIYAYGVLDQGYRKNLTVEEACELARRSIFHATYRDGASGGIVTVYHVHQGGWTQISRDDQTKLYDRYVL
Briefly: Trypanosoma cruzi proteasome chymotrypsin-like activity (TcProtChymo) assay. In kind it is functional. Further details: scale not given: in the data most compounds retested in dose-response had high values. As to conditions: 9.37 µM.

A further test is filed under the species Homo sapiens. Briefly: To identify inhibition of the IFN signalling (Jak-Stat) pathway via expression of an eGFP reporter gene under the control of an IFN-stimulated response element (ISRE) containing MxA promoter. In kind it is functional. The arrangement: scale not given: direction of the effect not stated beside the values. As to conditions: 30 µM. In general terms: Reporter assays use an easily measured gene product as a stand-in for the process of interest.

In test [8] the target is T5, Tyrosyl-tRNA synthetase, putative (Trypanosoma cruzi (strain CL Brener)) (UniProt Q4DSP6).
T5 sequence (whole entry): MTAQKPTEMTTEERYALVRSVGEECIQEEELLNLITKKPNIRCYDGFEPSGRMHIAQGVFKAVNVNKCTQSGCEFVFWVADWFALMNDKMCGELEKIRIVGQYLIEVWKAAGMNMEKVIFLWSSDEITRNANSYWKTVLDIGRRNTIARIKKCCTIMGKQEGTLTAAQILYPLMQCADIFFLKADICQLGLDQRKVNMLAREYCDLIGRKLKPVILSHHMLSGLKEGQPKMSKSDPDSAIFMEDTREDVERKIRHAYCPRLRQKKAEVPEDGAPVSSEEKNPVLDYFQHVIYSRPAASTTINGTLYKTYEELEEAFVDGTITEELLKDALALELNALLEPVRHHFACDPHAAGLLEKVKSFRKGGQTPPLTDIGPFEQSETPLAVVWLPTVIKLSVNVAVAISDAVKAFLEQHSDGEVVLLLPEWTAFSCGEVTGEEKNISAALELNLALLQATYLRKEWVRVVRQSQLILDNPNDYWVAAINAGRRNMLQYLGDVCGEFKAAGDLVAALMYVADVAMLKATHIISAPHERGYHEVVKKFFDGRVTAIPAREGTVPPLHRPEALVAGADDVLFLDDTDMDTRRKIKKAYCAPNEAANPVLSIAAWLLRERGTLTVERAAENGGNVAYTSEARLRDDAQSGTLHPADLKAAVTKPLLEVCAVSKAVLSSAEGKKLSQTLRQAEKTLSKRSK
Nature of the test: Trypanosoma cruzi tyrosyl tRNA synthetase (TcYRS) _High Tyrosine SOP. In kind it is functional. Further details: scale not given: in the data most compounds retested in dose-response had high values. As to conditions: 30 µM.

Test [9] addresses T5, Tyrosyl-tRNA synthetase, putative (Trypanosoma cruzi (strain CL Brener)). Briefly: Trypanosoma cruzi tyrosyl tRNA synthetase (TcYRS) SOP. In kind it is functional. The settings on record: 30 µM. The arrangement: scale not given: direction of the effect not stated beside the values.
In test [10] the target is Chromo domain-containing protein 1 (Saccharomyces cerevisiae (strain ATCC 204508 / S288c) (Baker's yeast)) (UniProt P32657). Briefly: ScCHD-1 Enzyme Inhibition Assay. In kind it is functional. The arrangement: scale not given: in the data most compounds retested in dose-response had high values. The settings on record: 30 µM.
Chromo domain-containing protein 1 (Saccharomyces cerevisiae (strain ATCC 204508 / S288c) (Baker's yeast)), sequence (P32657 whole entry, the tested form may be a part): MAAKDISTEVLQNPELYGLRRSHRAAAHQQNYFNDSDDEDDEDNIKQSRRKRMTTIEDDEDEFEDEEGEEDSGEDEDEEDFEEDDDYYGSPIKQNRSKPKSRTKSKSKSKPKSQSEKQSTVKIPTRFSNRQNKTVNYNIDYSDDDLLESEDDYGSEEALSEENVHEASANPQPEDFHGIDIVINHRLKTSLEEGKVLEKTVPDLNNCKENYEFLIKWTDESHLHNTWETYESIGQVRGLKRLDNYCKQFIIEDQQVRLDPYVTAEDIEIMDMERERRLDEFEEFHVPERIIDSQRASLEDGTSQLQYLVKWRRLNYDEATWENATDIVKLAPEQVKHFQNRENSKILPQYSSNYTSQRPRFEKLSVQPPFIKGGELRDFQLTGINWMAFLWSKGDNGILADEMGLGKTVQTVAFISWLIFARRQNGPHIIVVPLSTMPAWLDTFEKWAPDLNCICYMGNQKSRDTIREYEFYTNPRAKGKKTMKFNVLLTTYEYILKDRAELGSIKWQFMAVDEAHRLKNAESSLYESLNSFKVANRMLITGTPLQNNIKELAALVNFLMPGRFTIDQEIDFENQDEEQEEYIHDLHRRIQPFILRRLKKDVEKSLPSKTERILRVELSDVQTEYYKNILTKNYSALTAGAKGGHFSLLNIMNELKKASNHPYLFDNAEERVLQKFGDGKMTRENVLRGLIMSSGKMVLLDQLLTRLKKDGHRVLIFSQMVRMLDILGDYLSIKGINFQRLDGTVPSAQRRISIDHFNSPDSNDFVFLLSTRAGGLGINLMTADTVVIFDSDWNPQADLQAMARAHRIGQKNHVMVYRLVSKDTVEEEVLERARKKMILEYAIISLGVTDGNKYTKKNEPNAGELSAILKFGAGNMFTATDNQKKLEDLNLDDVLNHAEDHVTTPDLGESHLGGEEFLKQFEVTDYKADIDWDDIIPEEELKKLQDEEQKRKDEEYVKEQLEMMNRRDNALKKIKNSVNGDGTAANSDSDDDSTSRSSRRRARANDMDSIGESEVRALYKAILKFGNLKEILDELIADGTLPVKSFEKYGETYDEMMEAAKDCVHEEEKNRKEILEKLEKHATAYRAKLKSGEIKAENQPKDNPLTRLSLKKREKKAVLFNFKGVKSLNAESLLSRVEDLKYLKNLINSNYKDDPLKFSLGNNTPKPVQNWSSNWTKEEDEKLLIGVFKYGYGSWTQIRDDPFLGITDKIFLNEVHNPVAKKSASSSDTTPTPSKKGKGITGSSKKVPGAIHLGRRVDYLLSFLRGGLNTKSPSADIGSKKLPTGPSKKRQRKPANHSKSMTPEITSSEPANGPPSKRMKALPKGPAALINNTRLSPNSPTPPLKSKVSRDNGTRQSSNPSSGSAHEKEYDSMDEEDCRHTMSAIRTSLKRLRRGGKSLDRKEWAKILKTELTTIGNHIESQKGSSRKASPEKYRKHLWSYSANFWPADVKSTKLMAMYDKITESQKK

Results on five compounds are retold here after ChEMBL document CHEMBL3988442, “University of Dundee, Small-Polar-MMV Screening Library” (2021).

For some assays here: Potency and affinity values are given separately. Some results are limits rather than exact numbers.

Sialic acid-binding Ig-like lectin 9 (Homo sapiens), sequence (Q9Y336 whole entry): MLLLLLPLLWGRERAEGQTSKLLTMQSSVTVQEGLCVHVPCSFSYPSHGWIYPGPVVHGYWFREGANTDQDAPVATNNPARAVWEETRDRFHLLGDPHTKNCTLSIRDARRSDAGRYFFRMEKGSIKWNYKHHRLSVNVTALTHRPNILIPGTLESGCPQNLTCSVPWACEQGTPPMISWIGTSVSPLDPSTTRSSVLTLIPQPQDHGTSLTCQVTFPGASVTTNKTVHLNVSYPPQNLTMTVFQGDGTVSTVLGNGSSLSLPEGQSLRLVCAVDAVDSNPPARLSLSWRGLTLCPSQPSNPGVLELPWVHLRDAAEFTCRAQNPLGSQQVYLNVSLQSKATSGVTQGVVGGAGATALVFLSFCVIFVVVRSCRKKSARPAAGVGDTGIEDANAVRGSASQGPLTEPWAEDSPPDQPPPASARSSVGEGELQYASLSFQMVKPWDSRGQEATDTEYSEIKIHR
Protein translocase subunit SecA (Escherichia coli (strain K12)), sequence (P10408 whole entry): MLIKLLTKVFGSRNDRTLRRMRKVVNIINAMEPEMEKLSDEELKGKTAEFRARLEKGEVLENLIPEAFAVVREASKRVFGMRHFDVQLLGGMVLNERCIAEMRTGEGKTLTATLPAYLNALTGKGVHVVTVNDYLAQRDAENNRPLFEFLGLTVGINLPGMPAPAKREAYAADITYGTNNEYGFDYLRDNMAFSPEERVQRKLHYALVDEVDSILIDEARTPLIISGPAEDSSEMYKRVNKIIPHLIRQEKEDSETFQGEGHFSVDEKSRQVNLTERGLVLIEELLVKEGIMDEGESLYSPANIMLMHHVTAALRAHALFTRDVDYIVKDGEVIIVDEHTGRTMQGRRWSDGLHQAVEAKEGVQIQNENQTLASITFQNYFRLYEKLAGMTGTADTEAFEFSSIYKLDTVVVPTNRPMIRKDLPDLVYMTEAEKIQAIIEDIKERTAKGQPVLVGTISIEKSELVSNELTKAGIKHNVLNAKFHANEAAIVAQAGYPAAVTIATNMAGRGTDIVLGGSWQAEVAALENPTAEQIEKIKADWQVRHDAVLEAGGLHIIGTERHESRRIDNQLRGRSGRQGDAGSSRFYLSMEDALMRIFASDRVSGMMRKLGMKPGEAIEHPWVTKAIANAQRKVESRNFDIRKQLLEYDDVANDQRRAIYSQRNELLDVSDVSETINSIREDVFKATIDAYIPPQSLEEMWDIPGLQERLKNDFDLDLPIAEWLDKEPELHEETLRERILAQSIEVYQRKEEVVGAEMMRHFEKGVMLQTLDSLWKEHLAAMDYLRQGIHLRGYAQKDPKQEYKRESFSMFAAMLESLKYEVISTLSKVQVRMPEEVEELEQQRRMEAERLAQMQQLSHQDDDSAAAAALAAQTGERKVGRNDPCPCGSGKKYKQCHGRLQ

Consider `Cc1nc(NCc2nncn2C2CC2)c2c(CC(C)C)csc2n1`, for which the PXC50 in [1] (MAX_EFFECT 9.660574413) and in [1] (MAX_EFFECT 12.53263708) was less than 4 each time. For the same compound, the Percent Effect in [2] is -3.8%.

With `Cc1ccc([C@@H]2CN(S(=O)(=O)C(C)C)C[C@H]2N(C)C)cc1`, the Percent Effect in test [3] is -6.03%; in [4], 13.5%; in [2], -2.84%; in test [5], 23.9%; with Trypanosoma cruzi it was 7.33%; in [6] (30 µM), -14.6%. Moreover, the Percent Effect in test [6] (33.3 µM) was 4.22%; in [7], -0.258%; in the test listed under Homo sapiens, -1%; in test [8], 3.23%; in test [9], 18.5%; in test [10] it was -8.94%.

For `Cn1cc(CN2CCC(F)(F)C3(CCN(c4cnccn4)C3)C2)cn1` (stereo not drawn), the PXC50 in test [1] (MAX_EFFECT 6.650831354) and in test [1] (MAX_EFFECT 15.31690141) was less than 4 in each case. Further, the Percent Effect is -4.19% in test [3]; 2.7% in [4]; 6.66% in test [2]; -1.14% in test [5]; 0% with Trypanosoma cruzi; 4.17% in test [6] (33.3 µM). In addition, the Percent Effect was -3.47% in [7]; 5.63% in the test filed under Homo sapiens; 8.91% in test [8]; 8.54% in [9]; -4.16% in test [10].

As to `Cc1ccc([C@@H]2CN(S(=O)(=O)c3cccs3)C[C@H]2N(C)C)cc1`, the Percent Effect was -5.74% in test [3]; 2.7% in test [4]; -3.82% in test [2]; 22.9% in test [5]; 2.25% with Trypanosoma cruzi; -0.54% in test [6] (30 µM). Further, the Percent Effect in [6] (33.3 µM) was -0.744%; in test [7] it was 0.944%; in the test listed under Homo sapiens, 22.4%; in [8], 3.23%; in test [9], 13.6%; in [10], -3.75%.

Turning to `Cn1cnnc1C1CCN(c2cncc(-n3cccn3)n2)CC1`, the PXC50 in test [1] (MAX_EFFECT 4.275534442) and in test [1] (MAX_EFFECT 11.79577465) was less than 4 each time. The Percent Effect is -2.06% in [3]; 8.11% in test [4]; -2.17% in test [2]; -0.628% in test [5]; 0.781% in the test with Trypanosoma cruzi; 2.92% in test [6] (33.3 µM). Moreover, the Percent Effect in test [7] was 13.8%; in the test filed under Homo sapiens it was -3.56%; in test [8] it was 5.94%; in test [9], 8.54%; in test [10], -8.65%.
